Source: PubChem BioAssay (Tox21)
Records with an inconclusive call do not appear. A call without a number means that no potency is given here. Values without a mark were called inactive. The source made the active and inactive calls. Unless noted, the call rests on the fitted dose curve; in most records, active means well fitted curve in the direction sought with a large enough effect in the repeat runs; inconclusive means weak or mixed curves; inactive means no such curve, though single readings can be large; an effect the other way counts as inactive or inconclusive.

Assays:
[1] = qHTS assay to identify aromatase inhibitors - cell viability counter screen (AID 743084);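 further: cells stimulated with testosterone during compound exposure; nearly all actives have a fitted effect of over 55% in size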
[2] = biological target: Aryl hydrocarbon receptor (Homo sapiens) (UniProt P35869); experiment: qHTS assay to identify small molecule that activate the aryl hydrocarbon receptor (AhR) signaling pathway (AID 743085); further: nearly all actives have a fitted effect of over 15% in size; further: potency means the concentration at half of the fitted maximal effect;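 on activation: HG2L7.5c1 human HepG2 liver cells with stably integrated DRE-driven firefly reporter; series mostly up to about 70 µM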
In short: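 HepG2 cells (HG2L7.5c1) stably carrying a firefly luciferase reporter driven by 20 dioxin responsive elements were exposed to compound for 24 h at 37C after a 5 h settling period; luminescence rise (ONE-Glo) indicated activation.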

[3] = qHTS assay to identify small molecule that activate the aryl hydrocarbon receptor (AhR) signaling pathway - cell viability counter screen (AID 743086);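 further: HepG2 liver cells carrying the AhR DRE luciferase reporter; series mostly up to about 70 µM; nearly all actives have a fitted effect of over 45% in size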
In short: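 HepG2-AhR-luc (HG2L7.5c1) cells, 4000/well, treated 24 h at 37 C with compound; viability measured as CellTiter-Fluor fluorescence after 30 min in the same wells as the luciferase read.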

[4] = biological target: Peroxisome proliferator-activated receptor gamma (Homo sapiens) (UniProt P37231); experiment: qHTS assay to identify small molecule agonists of the peroxisome proliferator-activated receptor gamma (PPARg) signaling pathway (AID 743094; active means well fitted activation curve with a large enough effect in the signal ratio in the repeat runs, not every such curve was filed as active; the % refers to the signal ratio)
In short: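 GeneBLAzer PPARg UAS-bla HEK293H cells were plated, rested 5 h, then exposed to compounds for 17 h at 37C. Beta-lactamase activity was read by LiveBLAzer B/G FRET substrate fluorescence after 1 h at room temperature.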

[5] = biological target: Peroxisome proliferator-activated receptor gamma (Homo sapiens) (UniProt P37231); experiment: qHTS assay to identify small molecule antagonists of the peroxisome proliferator-activated receptor gamma (PPARg) signaling pathway (AID 743191; calls by dose curve; further: nearly all actives have a fitted effect of over 30% in size; further: potency means the concentration at half of the fitted maximal effect)
In short: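 GeneBLAzer PPARg UAS-bla HEK293H cells, 5 h post-plating, exposed to compounds 17 h at 37C. LiveBLAzer B/G FRET substrate added for 1 h at room temperature; beta-lactamase reporter read by fluorescence intensity.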

[6] = qHTS assay to identify small molecule antagonists of the peroxisome proliferator-activated receptor gamma (PPARg) signaling pathway - cell viability counter screen (AID 743194); further: nearly all actives have a fitted effect of over 55% in size
In short: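 Cytotoxicity counter screen in PPARg-bla HEK293H cells, same wells as reporter assay. Compounds plus 50 nM rosiglitazone (final) for 17 h at 37 C, then viability read by CellTiter-Glo luminescence.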

[7] = qHTS assay for small molecule activators of the heat shock response signaling pathway - cell viability counter screen (AID 743209); further: nearly all actives have a fitted effect of over 50% in size
In short: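 HSE-bla HeLa cells plated overnight, then exposed to Tox21 compounds (23 nL in DMSO) for 5 h at 37 C. After the bla reporter read, CellTiter-Glo was added in the same wells and luminescence read after 30 min at room temperature.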

[8] = qHTS assay for small molecule activators of the heat shock response signaling pathway (AID 743210; active means well fitted activation curve with a large enough effect in the signal ratio in the repeat runs, with a control signal flat, not every such curve was filed as active; the % refers to the signal ratio; further: series mostly up to about 63 µM)
In short: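 HSE-bla HeLa cells (beta-lactamase reporter under heat shock response elements), plated overnight, then exposed to compounds 5 h at 37 C; LiveBLAzer B/G FRET substrate added, 2.5 h at room temperature, fluorescence intensity read.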

[9] = qHTS assay to identify small molecule agonists of the peroxisome proliferator-activated receptor delta (PPARd) signaling pathway - cell viability counter screen (AID 743211); further: nearly all actives have a fitted effect of over 55% in size
In short: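 PPARd-bla HEK293H cells (UAS-beta-lactamase reporter) were treated with compounds for 17 h at 37 C. Viability was then read in the same wells by CellTiter-Glo luminescence after 30 min at room temperature.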

[10] = biological target: Peroxisome proliferator-activated receptor delta (Homo sapiens) (UniProt Q03181); experiment: qHTS assay to identify small molecule agonists of the peroxisome proliferator-activated receptor delta (PPARd) signaling pathway (AID 743212; calls by dose curve)
In short: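 GeneBLAzer UAS-bla HEK293H cells carrying a PPARδ construct were exposed to compounds at 37 °C. Beta-lactamase activity was read by FRET fluorescence after 2 h at room temperature with LiveBLAzer B/G substrate.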

[11] = qHTS assay to identify small molecule antagonists of the peroxisome proliferator-activated receptor delta (PPARd) signaling pathway - cell viability counter screen (AID 743213); further: nearly all actives have a fitted effect of over 50% in size
In short: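 HEK293H PPARd UAS-bla cells, 5 h pre-incubation, compound + L165041 300 nM final, 17 h 37 C; B/G FRET substrate 2 h RT; then CellTiter-Glo 30 min RT, luminescence.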

[12] = biological target: Bile acid receptor (Homo sapiens) (UniProt Q96RI1); experiment: qHTS assay to identify small molecule antagonists of the farnesoid-X-receptor (FXR) signaling pathway (AID 743217; active means well fitted inhibition curve with a large enough effect in the signal ratio in the repeat runs, not every such curve was filed as active; the % refers to the signal ratio)
In short: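 FXR-UAS-bla HEK 293T cells (beta-lactamase reporter) given compound plus chenodeoxycholic acid (50 uM final), 16 h at 37C. LiveBLAzer B/G FRET substrate added for 2 h at room temperature; fluorescence read.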

[13] = qHTS assay to identify small molecule agonists of the farnesoid-X-receptor (FXR) signaling pathway - cell viability counter screen (AID 743218); further: nearly all actives have a fitted effect of over 45% in size
In short: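 FXR-UAS-bla HEK 293T cells exposed to compounds for 16 h at 37C. Cytotoxicity read in the same wells by CellTiter-Glo luminescence after 30 min at room temperature, following the beta-lactamase FRET read.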

[14] = biological target: Bile acid receptor (Homo sapiens) (UniProt Q96RI1); experiment: qHTS assay to identify small molecule agonists of the farnesoid-X-receptor (FXR) signaling pathway (AID 743220; active means well fitted activation curve with a large enough effect in the signal ratio in the repeat runs, not every such curve was filed as active; the % refers to the signal ratio)
In short: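 Beta-lactamase reporter under UAS control in GeneBLAzer FXR HEK 293T cells (5000/well) measured with LiveBLAzer FRET substrate after 2 h at room temperature. Compound exposure lasted 16 h at 37C.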

[15] = qHTS assay for small molecule agonists of the antioxidant response element (ARE) signaling pathway (AID 743202; active means well fitted activation curve with a large enough effect in the signal ratio in the repeat runs, not every such curve was filed as active; the % refers to the signal ratio; further: potency means the concentration at half of the fitted maximal effect)
In short: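 ARE-bla HepG2 cells (beta-lactamase reporter under the antioxidant response element), plated 5 hours, then exposed to compounds 16 hours at 37 C. LiveBLAzer B/G FRET substrate added for 2 hours at room temperature; fluorescence intensity read.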

[16] = qHTS assay to identify small molecule antagonists of the farnesoid-X-receptor (FXR) signaling pathway - cell viability counter screen (AID 743221; active means well fitted cell-killing curve with a large enough effect in the repeat runs, not every such curve was filed as active; further: nearly all actives have a fitted effect of over 50% in size)
In short: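 FXR-UAS-bla HEK 293T cells were treated with test compounds plus chenodeoxycholic acid (50 uM final) for 16 h at 37 C. Cell viability in the same wells was then read as CellTiter-Glo luminescence after 30 min at room temperature.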

[17] = biological target: Vitamin D3 receptor (Homo sapiens) (UniProt P11473); experiment: qHTS assay to identify small molecule agonists of the vitamin D receptor (VDR) signaling pathway (AID 743222; calls by dose curve)
In short: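 VDR-bla cells plated 4 h at 37 C, then exposed to compounds for 16 h at 37 C. Beta-lactamase reporter activity measured by fluorescence after 2 h room-temperature loading with LiveBLAzer B/G FRET substrate.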

[18] = qHTS assay for small molecule agonists of the antioxidant response element (ARE) signaling pathway - cell viability counter screen (AID 743203; calls by dose curve; further: nearly all actives have a fitted effect of over 55% in size)
In short: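 ARE-bla HepG2 cells were plated, rested 5 h at 37C/5% CO2, then exposed to compounds in DMSO for 16 h. Viability was read as CellTiter-Glo luminescence after 30 min at room temperature, in the same wells as the ARE screen.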

[19] = biological target: Peroxisome proliferator-activated receptor delta (Homo sapiens) (UniProt Q03181); experiment: qHTS assay to identify small molecule antagonists of the peroxisome proliferator-activated receptor delta (PPARd) signaling pathway (AID 743215; active means well fitted inhibition curve with a large enough effect in the signal ratio in the repeat runs, not every such curve was filed as active; the % refers to the signal ratio;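 further: cells stimulated with agonist L165041 at 300 nM final during compound exposure; series mostly up to about 62 µM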)
In short: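 PPARd-bla HEK293H cells (UAS-bla reporter) preincubated 5 h, then given compound plus 300 nM final L165041 agonist for 17 h at 37 C. Beta-lactamase activity read by LiveBLAzer B/G FRET substrate fluorescence after 2 h at room temperature.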

[20] = biological target: Vitamin D3 receptor (Homo sapiens) (UniProt P11473); experiment: qHTS assay to identify small molecule antagonists of the vitamin D receptor (VDR) signaling pathway (AID 743223; active means well fitted inhibition curve with a large enough effect in the signal ratio in the repeat runs, not every such curve was filed as active; the % refers to the signal ratio)
In short: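 VDR-bla cells were plated, incubated 4 h at 37C, then given compound and 1alpha,25-dihydroxyvitamin D3 (3 nM final). After 16 h at 37C, LiveBLAzer B/G FRET substrate was added for 2 h at room temperature and fluorescence read.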

Sequence of Vitamin D3 receptor (Homo sapiens) (P11473 whole entry, looked up): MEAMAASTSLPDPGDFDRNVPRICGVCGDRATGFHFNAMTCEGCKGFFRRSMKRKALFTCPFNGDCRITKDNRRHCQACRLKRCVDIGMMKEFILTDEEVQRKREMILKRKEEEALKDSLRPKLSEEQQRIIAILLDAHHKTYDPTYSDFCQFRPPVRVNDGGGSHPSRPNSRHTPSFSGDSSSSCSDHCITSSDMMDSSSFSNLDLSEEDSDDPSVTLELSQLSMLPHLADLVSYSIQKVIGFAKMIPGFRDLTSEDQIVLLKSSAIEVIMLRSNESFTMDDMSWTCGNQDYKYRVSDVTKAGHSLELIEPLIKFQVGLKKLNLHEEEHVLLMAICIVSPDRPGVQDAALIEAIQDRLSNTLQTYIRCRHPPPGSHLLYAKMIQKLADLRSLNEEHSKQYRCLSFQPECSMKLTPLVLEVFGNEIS
Sequence of Aryl hydrocarbon receptor (Homo sapiens) (P35869 whole entry, looked up): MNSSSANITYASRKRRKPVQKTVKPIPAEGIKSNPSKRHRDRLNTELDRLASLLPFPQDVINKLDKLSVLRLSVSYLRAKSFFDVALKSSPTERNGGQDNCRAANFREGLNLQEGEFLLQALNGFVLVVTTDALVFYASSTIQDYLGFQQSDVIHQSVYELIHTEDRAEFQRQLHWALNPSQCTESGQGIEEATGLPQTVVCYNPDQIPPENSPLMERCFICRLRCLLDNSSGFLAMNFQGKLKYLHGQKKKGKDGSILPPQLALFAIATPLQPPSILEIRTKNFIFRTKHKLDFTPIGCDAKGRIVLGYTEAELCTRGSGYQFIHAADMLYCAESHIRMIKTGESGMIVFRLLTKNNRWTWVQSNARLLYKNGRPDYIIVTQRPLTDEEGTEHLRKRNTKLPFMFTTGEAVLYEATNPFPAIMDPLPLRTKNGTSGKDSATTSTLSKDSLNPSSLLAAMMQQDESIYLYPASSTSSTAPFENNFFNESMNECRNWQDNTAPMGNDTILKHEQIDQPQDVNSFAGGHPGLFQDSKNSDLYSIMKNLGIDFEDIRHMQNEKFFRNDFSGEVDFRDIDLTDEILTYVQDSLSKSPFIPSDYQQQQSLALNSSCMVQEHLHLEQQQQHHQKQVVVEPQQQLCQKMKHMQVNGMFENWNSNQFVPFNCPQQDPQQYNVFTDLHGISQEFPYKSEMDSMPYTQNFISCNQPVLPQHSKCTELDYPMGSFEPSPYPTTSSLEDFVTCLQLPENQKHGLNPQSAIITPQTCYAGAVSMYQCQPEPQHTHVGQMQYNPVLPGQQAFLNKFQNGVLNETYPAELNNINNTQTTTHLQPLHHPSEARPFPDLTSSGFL
Sequence of Bile acid receptor (Homo sapiens) (Q96RI1 whole entry, looked up): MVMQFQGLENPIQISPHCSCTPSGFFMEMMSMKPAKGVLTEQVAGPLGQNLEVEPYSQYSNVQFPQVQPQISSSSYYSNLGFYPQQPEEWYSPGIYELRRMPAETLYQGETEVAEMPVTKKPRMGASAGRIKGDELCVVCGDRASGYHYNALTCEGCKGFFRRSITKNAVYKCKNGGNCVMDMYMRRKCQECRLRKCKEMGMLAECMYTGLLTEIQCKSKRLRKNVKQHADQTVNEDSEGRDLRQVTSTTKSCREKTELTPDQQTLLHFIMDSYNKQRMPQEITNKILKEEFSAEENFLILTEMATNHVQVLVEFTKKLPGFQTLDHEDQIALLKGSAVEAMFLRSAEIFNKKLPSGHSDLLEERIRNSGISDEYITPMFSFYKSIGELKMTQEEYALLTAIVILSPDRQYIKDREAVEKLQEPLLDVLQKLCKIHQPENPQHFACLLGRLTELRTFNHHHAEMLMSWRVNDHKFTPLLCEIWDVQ
Sequence of Peroxisome proliferator-activated receptor delta (Homo sapiens) (Q03181 whole entry, looked up): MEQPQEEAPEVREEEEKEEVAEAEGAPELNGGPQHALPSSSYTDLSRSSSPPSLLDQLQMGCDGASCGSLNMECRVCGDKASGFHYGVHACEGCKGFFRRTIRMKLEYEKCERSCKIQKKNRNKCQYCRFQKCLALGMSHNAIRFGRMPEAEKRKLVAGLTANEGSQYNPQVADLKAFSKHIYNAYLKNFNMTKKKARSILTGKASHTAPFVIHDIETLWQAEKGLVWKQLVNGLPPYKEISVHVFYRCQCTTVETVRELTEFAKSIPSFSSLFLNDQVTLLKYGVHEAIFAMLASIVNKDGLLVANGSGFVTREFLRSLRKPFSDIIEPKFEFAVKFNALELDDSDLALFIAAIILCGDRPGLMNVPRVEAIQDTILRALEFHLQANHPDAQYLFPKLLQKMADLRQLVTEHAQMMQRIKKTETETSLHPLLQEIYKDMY
Sequence of Peroxisome proliferator-activated receptor gamma (Homo sapiens) (P37231 whole entry, looked up): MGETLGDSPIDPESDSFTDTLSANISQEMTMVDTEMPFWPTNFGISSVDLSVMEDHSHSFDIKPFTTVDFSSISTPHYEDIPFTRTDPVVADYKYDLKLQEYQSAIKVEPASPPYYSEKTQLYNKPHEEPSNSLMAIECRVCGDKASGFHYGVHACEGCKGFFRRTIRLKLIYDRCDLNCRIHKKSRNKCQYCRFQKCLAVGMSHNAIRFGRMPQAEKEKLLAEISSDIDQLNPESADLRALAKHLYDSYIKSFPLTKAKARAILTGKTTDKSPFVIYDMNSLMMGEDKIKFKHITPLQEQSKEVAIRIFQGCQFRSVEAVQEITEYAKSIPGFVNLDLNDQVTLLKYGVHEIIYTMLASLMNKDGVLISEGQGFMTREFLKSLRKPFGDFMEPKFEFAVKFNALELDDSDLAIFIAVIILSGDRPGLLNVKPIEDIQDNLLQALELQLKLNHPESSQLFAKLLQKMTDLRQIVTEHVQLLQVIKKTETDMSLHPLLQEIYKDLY

Compound	Potency [1]	Potency [2]	Potency [3]	outcome [4]	Potency [5]	outcome [6]	outcome [7]	outcome [8]	outcome [9]	outcome [10]	outcome [11]	outcome [12]	Potency [13]	outcome [14]	Potency [15]	outcome [16]	outcome [17]	outcome [18]	outcome [19]	outcome [20]
CO[Si](CCCS)(OC)OC	inactive	inactive	inactive	inactive	inactive	inactive	inactive	inactive	inactive	inactive	inactive	inactive	inactive	inactive						
Oc1ccccc1Cc1ccccc1O	inactive	inactive	inactive	inactive	30.9 µM (active)		inactive	inactive		inactive	inactive		inactive		38.6 µM (active)	inactive	inactive			
Cc1cccc(C(=O)O)c1[N+](=O)[O-]	inactive	inactive	inactive	inactive	inactive	inactive	inactive		inactive	inactive	inactive		inactive			inactive	inactive	inactive		
OC(CCN1CCCCC1)(c1ccccc1)c1ccccc1	inactive	21.1 µM (active)	inactive	inactive	inactive	inactive	inactive	inactive	inactive		inactive		inactive		inactive	inactive				
CC(C)(C)c1ccc(C=O)cc1	inactive	inactive	inactive	inactive		inactive	inactive	inactive	inactive	inactive	inactive		inactive		inactive	inactive	inactive	inactive	inactive	inactive
CC1(N)CCC(C(C)(C)N)CC1 (stereo not drawn)	inactive	inactive	inactive	inactive		inactive	inactive	inactive	inactive	inactive	inactive		inactive		inactive	inactive	inactive	inactive	inactive	inactive
C=COCCOCCOC=C	inactive	inactive	inactive	inactive	inactive	inactive	inactive	inactive	inactive	inactive		inactive	inactive			inactive	inactive	inactive	inactive	
CCOC(=O)CC(CC(=O)OCC)(OC(C)=O)C(=O)OCC	inactive	inactive	inactive	inactive	inactive		inactive	inactive	inactive		inactive	inactive	inactive		inactive	inactive		inactive		inactive
CCCCC/C=C/CC(=O)OC	inactive	inactive	inactive	inactive	inactive	inactive	inactive		inactive		inactive		inactive		inactive	inactive	inactive			inactive
